Shown are actives, neighbours in structure and some others; about 21% of the full set was active somewhere.
NS1 inh: blocks influenza NS1 protein function | 270,000 compounds, 0.4% hits | Potency, µM (top dose mostly 46.1 µM), for the others: at the highest dose activity, positive = more growth; calls by dose curve; further: potency means the concentration at half of the fitted maximal effect; actives are rising curves; nearly all actives have a fitted effect of over 50% in size
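In this qHTS, NS1 from influenza A is expressed in budding yeast, where it slows growth. Cells are switched from glucose to 2% galactose medium (pH 6.0, -URA), treated with compound, and growth recovery is read at OD600.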
Pf growth 96h: P. falciparum growth inhibition at 96 hour, primary screen for plastid delayed-death inhibitors | P. falciparum luciferase reporter growth, 96 h | Potency, µM (doses to about 28.7 µM), for the others: at the highest dose activity change, negative = inhibition, actives largely listed as inhibitors | 320,000 compounds, 6.9% hits; further: potency means the concentration at half of the fitted maximal effect; on the % scale 0 is the no-effect control and ±100 the full control effect
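Plates of compound plus infected erythrocytes (2% hematocrit, 0.05% parasitemia final) incubate 96 hours, 37 C, 5% CO2. Detection reagent added; reduced luminescence from the parasites' luciferase reporter flags inhibition.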
Pf growth 48h: inhibits P. falciparum growth in the first generation, 48 h. Potency, µM (series often up to 28.7 µM), for the others: at the highest dose activity change, negative = inhibition, actives largely listed as inhibitors. 310,000 compounds, 5.9% hits. P. falciparum luciferase growth in erythrocytes, 48 h; further: potency means the concentration at half of the fitted maximal effect; on the % scale 0 is the no-effect control and ±100 the full control effect
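Growth was read as firefly luciferase luminescence after a 48 h, 37 C, 5% CO2 exposure of compounds to reporter-bearing P. falciparum cultures (0.1% parasitemia, 2% hematocrit final) in Albumax-supplemented RPMI 1640.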
CHX counter: counter-screen for Shiga toxin inhibitors: cycloheximide protein synthesis inhibition; cell reporter, cycloheximide protein synthesis inhibition counterscreen; 300,000 compounds, 12% hits; max response, %; in the data active means max response mostly above about 13%, no sharp cut-off; inactive means mostly below about 14%; further: read at 38.3 µM for the half of the compounds with a filed dose; 0% is about no effect
Shiga toxin inh: Shiga toxin inhibition | Vero cells, Shiga toxin protein synthesis inhibition reporter | inhibition, % at 38.7 µM | 290,000 compounds, 9.2% hits | AID 2315; in the data active means inhibition mostly above about 28%, no sharp cut-off; inactive means mostly below about 43%; further: 0% is about no effect
* = called active by the depositor; i = inactive; ? = inconclusive; . = no result shown; [ ] = another dose, or the depositor's remark. Unless noted, the call rests on the fitted dose curve; in most records, active means well fitted inhibition curve with a large enough effect; inconclusive means small, poorly fitted or top-dose-only effect, or another doubt; inactive means no such curve, though single readings can be large or run the other way.

SMILES	NS1 inh	Pf growth 96h	Pf growth 48h	CHX counter	Shiga toxin inh
CC1CCC2(CC1)NC(=O)N(NC(=O)c1cccs1)C2=O (stereo unspecified)	.	0%	-24%	.	.
Cc1ccc(O)c(C(=O)c2cc(C(=O)NCc3ccccc3)c(=O)n(Cc3ccccc3)c2)c1	14%	?	3.7µM*	12	-9
C#CCOCCOCCOCCNc1nc(N2CCN(C(=O)CCCCCCCCCCNC(=O)[C@H](CCCCN)n3cc(C[C@@H](C)CC)nn3)CC2)nc(N2CCN(C(=O)CCCCCCCCCCNC(=O)[C@@H]([C@H](C)O)n3cc(C)nn3)CC2)n1	.	0.37µM*	2.1µM*	.	.
Oc1ccc(C[C@@H]2CNC(=S)N2CCCCC2CCCCC2)cc1	7%	?	?	1	-6
O=c1c(Cl)c(NS(=O)(=O)c2ccccc2)cnn1-c1ccccc1	1%	10%	-3%	1	14
CS(=O)(=O)N1CCN(c2ccc(NC(=S)NC(=O)c3cccs3)cc2)CC1	4%	-16%	26%	16*	17
C=CCNC(=O)c1cc2c(=O)n3cc(C)ccc3nc2nc1NCC1CCCO1 (stereo unspecified)	-2%	4.1µM*	8%	-4	-8
Cc1ccc(NC(=O)C2CC2C)c(Cl)c1 (stereo unspecified)	.	-11%	30%	30*	62
Cc1cc(OCC(=O)NCc2ccncc2)c2c(C)cc(=O)oc2c1	3%	3%	15%	-2	-4
CCCOc1ccccc1N/C(=N/c1nc(C)cc(C)n1)NC(=O)COc1ccc(OC)cc1	7%	4.7µM*	.	-4	-12
CN(CC(=O)Nc1ccc(F)c(F)c1)S(=O)(=O)c1cccs1	-8%	-3%	30%	10	2
COc1ccc(N/C=C(\C(C)=O)c2ccc(OC)c(OC)c2)cc1OC	.	-41%[5.75 µM]	?	-1	-22
O=C(CCN1C(=O)/C(=C/c2ccc(F)cc2)SC1=S)NCCc1ccc(O)cc1	-7%	84%	-24%	-2	-14
Cn1nnc2c[n+](CC(=O)c3ccc4ccccc4c3)cc(Br)c21	-4%	?	12µM*	15*	29
Cc1ccc(CNC(=O)CN2C(=O)c3ccccc3S2(=O)=O)cc1	-2%	?	3%	-2	-10
CCn1c(SCC(=O)NCc2ccccc2)nnc1-c1c[nH]c2ccccc12	1%	.	-22%	17	-5
COc1cc2ccccc2cc1C(=O)N1CCc2ccccc21	.	?	9.3µM*	.	.
CCOc1ccc(CCNC(=O)c2ccc(=O)[nH]c2)cc1OCC	7%	3%	-3%	-2	-2
CCOc1ccccc1N1CCN(C(=O)c2ccccc2SCC(=O)N2CCCC2)CC1	4%	13µM*	?	15*	27*
O=C(Nc1ccc(F)cc1)Nc1nnc(Cc2ccccc2)s1	15%	4.7µM*	?	3	.
CCN(CC)CCNC(=O)c1c(C)[nH]c(/C=C2\C(=O)Nc3ccc(F)cc32)c1C	.	2.7µM*	2.1µM*	.	.
CN(C)c1cccc(C(=O)NCC(c2ccco2)N(C)C)c1 (stereo unspecified)	?	-13%	-8%	37*	75*
CCOC(=O)c1nn(-c2ccccc2C)c2nc(-c3ccc(Cl)cc3)c(C#N)c(=O)n12	-1%	.	-26%	-8	-27
Cc1cc(C(=O)Nc2nc(-c3ccccn3)cs2)ccc1[N+](=O)[O-]	5%	?	9.3µM*	28*	72
COc1ccc(N2CCN(C(=O)C(=O)c3c[nH]c4ccccc34)CC2)cc1	-2%	?	7%	0	-5
SMILES	NS1 inh	Pf growth 96h	Pf growth 48h	CHX counter	Shiga toxin inh
CCc1ccc(NC(=O)Nc2ccsc2C(=O)OC)cc1	-82%	22%	268%	36*	42*
O=C(Nc1ccccc1)Nc1ccc2nnsc2c1	-53%	?	-44%	36*	61*
C(#Cc1ccccc1)CN1CCOCC1	.	26%	28%	31*	96*
C/C(N)=C(/C#N)C(=O)CSc1cc(Cl)ccc1Cl	-6%	2%	17%	-1	5
Cc1snnc1C(=O)NC(=S)Nc1ccccc1	-8%	6%	88%	-2	4
CCN(CC)c1ccc(C2NCC(c3ccc([N+](=O)[O-])cc3)O2)cc1 (stereo unspecified)	-16%	?	41%	9	-5
COc1cccc(-c2cc(C(=O)Nc3cnn(Cc4ccccc4C)c3)no2)c1	-10%	?	10%	-4	-11
C=CCn1c(C)cc(C(=O)COC(=O)[C@@H](NC(=O)c2ccccc2Cl)C(C)C)c1C	-47%	2%	-13%	40*	19*
CSc1nc2cc(C)nn2c(-c2ccccc2Cl)c1C#N	0%	3%	39%	-1	-12
COc1ccccc1N1CCN(CC(=O)Nc2sccc2C#N)CC1	4%	?	?	13	-16
CCOP(=O)(C#CC(C)(C)C)C(C)(O)c1ccccc1 (stereo unspecified)	-1%	9%	21%	-3	-9
COc1cc(Nc2cc(C)nc3nc(C)nn23)cc(OC)c1OC	2%	-19%	9.3µM*	-3	9
O=C(CN1CCN(S(=O)(=O)c2ccc(Cl)c(Cl)c2)CC1)N1CCCC1	.	?	-22%	.	.
CCC(Sc1ccc2nnc(CCNS(=O)(=O)c3ccc(OC)cc3)n2n1)C(=O)OC (stereo unspecified)	.	7.4µM*	6%	-3	6
CCc1sc(C(=O)N2CCN(c3ccc(F)cc3)CC2)cc1C	-16%	-14%	-11%	1	3
COCCCNC(=O)C1CCN(S(=O)(=O)c2ccc3nc4c(c(C(=O)O)c3c2)CCCCC4)CC1	3%	-20%	19%	1	17
Cc1cccc(Cn2c(Sc3nc(C)cs3)nc3c2c(=O)[nH]c(=O)n3C)c1	?	1.7µM*	-21%	-3	-4
Cc1nc(-c2ccc3c(c2)OCCO3)cs1	.	i	i	44*	169*
Cc1cccn2c(=O)c3cc(C(=O)NCc4ccco4)c(=N)n(CCc4ccccc4)c3nc12	-1%	0.59µM*	0.59µM*	17*	46*
O=C(O)c1ccc(C[n+]2c(-c3ccccc3)csc2Nc2ccccc2)cc1	6%	19%	14%	-1	-6
CCN1C(=O)/C(=C/N2CCc3ccccc3C2)SC1=S	2%	-19%	29%	16*	31
Cc1ccc(Cc2cnc(N3C(=N)SC(c4ccccc4)C3=O)s2)cc1 (stereo unspecified)	5%	9.3µM*	5%	1	22
CCn1c2ccccc2c2nnc(SCCCn3c(=O)[nH]c4ccccc43)nc21	4%	2.3µM*	7.4µM*	-5	15
C[N+]1(CN2C(=O)C3C4C=CC(C4)C3C2=O)CCCCC1 (stereo unspecified)	1%	11%	-9%	1	-13
Cc1ccccc1N/C(SCc1ccc(Cl)cc1)=C(/C#N)C(=O)NCc1ccco1	7%	?	?	41*	112*
CCOC(=O)c1c(C)[nH]c(C(=O)OCCOc2ccccc2C)c1C	-2%	491%	260%	45*	61*
CSc1ccc(Cl)c(C(=O)OCC(=O)N2CCOCC2)c1	-8%	12%	30%	-2	24
S=C(NCCc1ccccc1)Nc1ccc(N2CCCCC2)cc1	-4%	?	?	20*	32
